From PubChem
This excerpt belongs to a sample that is enriched for hits.
Dicer processing = blocks human Dicer maturation of pre-miR-21 | Q9UPY3 | cat-ELCCA pre-miR-21 Dicer processing, chemiluminescence; active compounds read high | z-score at 25 µM | 47,000 compounds, 6% hits | AID 1347074; in the data active means z-score above about 3, passing the limit was not always enough;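 further: plate controls were vehicle for no effect and no enzyme for full effect; higher signal means more uncleaved substrate so more Dicer inhibition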
* = called active by the depositor.

SMILES | Dicer processing
O=c1c2ccccc2nc(/C=C/c2ccc(O)cc2)n1Cc1ccccc1 | -1.2
COC(=O)C1=C(C)NC2=C(C(=O)c3ccccc32)C1c1ccc(-c2ccc(Cl)cc2)o1 (stereo not drawn) | 3.6*
Cc1cc(NCCCCO)n2c(nc3ccccc32)c1C#N | 0.91
O=C(Nc1ccc(Cl)cc1)NN1CC(=O)N(c2ccccc2F)CC1=O | 4.9*
Cc1ccc2c(c1)c1c(n2CC(O)CNCc2ccco2)CCCC1 (stereo not drawn) | 5*
COC(=O)c1cnc(Sc2ccccc2NC(=O)Nc2cc(Cl)cc(Cl)c2)c([N+](=O)[O-])c1 | -1.3
O=C1/C(=C/c2c(F)c(F)c(F)c(F)c2F)SC(=S)N1/N=C/c1ccc(Cl)cc1Cl | 12*
COc1ccc(C2CC(=O)C3=C(C2)Nc2ccccc2NC3c2ccc(O)cc2)cc1OC (stereo not drawn) | -0.66
CSc1sc(-c2nc(C)cs2)c(C)c1-c1ccnc(SCc2ccc(Cl)cc2)n1 | -0.73
CCOC(=O)CC(=O)NC(=O)OCC | -1.3
CCc1cc2c(=O)c(-c3nc4ccccc4[nH]3)coc2c(CN2CCCC(C)C2)c1O (stereo not drawn) | 3.3*
CCOC(=O)C(C(=O)Nc1ccccc1)[N+](=O)[O-] (stereo not drawn) | -1.2
COc1ccccc1C1CC(=O)Nc2nc(N)[nH]c(=O)c21 (stereo not drawn) | 2.8
CC(C)(C)NC(=O)c1nn2c(c1Cl)NC(c1ccccc1)CC2C(F)(F)F (stereo not drawn) | -1.9
N#CC1=C2N=C(N)c3ccccc3N2C2=C(C(=O)CC(c3ccccc3)C2)C1c1cccnc1 (stereo not drawn) | 1.5
O=c1[nH]c2ccccc2c(O)c1-c1ccccc1 | 0.27
CN(C)c1ccc(C2Nc3cccc4cccc(c34)N2)cc1 | 0.05
COc1ccc(OC)c(NS(=O)(=O)c2ccc(Cl)cc2)c1 | 1.2
CC(=O)Nc1cc(N2CCOCC2)c(F)cc1[N+](=O)[O-] | -1.3
COc1cc(OC)c([N+](=O)[O-])c(OC)c1 | -1.4
COC(=O)c1sc(N2C(=O)C(O)=C(C(=O)c3cccs3)C2c2ccc(F)cc2)nc1C (stereo not drawn) | 1.4
CC(=O)Nc1ccc(NC(=O)c2nccnc2C(=O)O)cn1 | -0.06
O=S1(=O)CC(O)C(S(=O)(=O)Cc2ccc(Cl)cc2)C1 (stereo not drawn) | 0.55
CCOC(=O)N1CCc2c(sc3[nH]c(=S)n(Cc4ccccc4)c(=O)c23)C1 | 2.7
COc1ccccc1C(=O)CC1(O)C(=O)N(C(C)C)c2ccccc21 (stereo not drawn) | 0.81
SMILES | Dicer processing
COc1ccc(-c2cc(-c3nc4c5c(ncn4n3)CCC5)[nH]n2)cc1 | -0.65
O=C1CC(c2ccccc2)Oc2ccccc21 (stereo not drawn) | 0.24
CC1CCN(C(=O)Cn2cc(C(=O)C3CCCCC3)c3ccccc32)CC1 | 1.5
CCn1c(SCC(=O)c2ccccc2)nc2sc3c(c2c1=O)CC(C)(C)OC3 | -0.17
Cn1cc(Cl)c(/C=C(\C#N)C(=O)c2ccc(Cl)cc2)n1 | 0.36
Nc1ccc(-c2nnc(Nc3ccccc3C(F)(F)F)s2)cc1 | 3.6*
O=C(CSc1nc2ccccc2nc1N1CCOCC1)N1CCCc2ccccc21 | 3.4*
O=C(N/N=C/C=C/c1ccccc1)N/N=C/C=C/c1ccccc1 | -0.35
CCOc1ccc(NC(=O)c2c(N)sc3c2CCC(C(C)(C)C)C3)cc1 (stereo not drawn) | -1.6
COC(=O)C1C(=O)NC(SCc2cccc3ccccc23)=C(C#N)C1c1ccccc1C (stereo not drawn) | -1
COc1ccc(N2C(=O)C3C4c5ccccc5C(C(C)O)(c5ccccc54)C3C2=O)cc1 (stereo not drawn) | -0.27
CCc1nc(SCC(=O)c2ccc(F)cc2)n[nH]1 | 3.2
COc1cc(C2C(C#N)=C(N)Oc3cc(O)ccc32)ccc1OCc1ccc(F)cc1 (stereo not drawn) | -2.1
CN(Cc1ccccc1)C(=O)c1ccc([N+](=O)[O-])o1 | 3*
COc1ccc(O)c(C2=NN3C(C2)c2ccccc2OC3c2ccccc2)c1 (stereo not drawn) | 8.3*
Cc1n(CC(=O)c2ccc(C(C)(C)C)cc2)c2ccccc2[n+]1C | 4.9*
Cn1nc(C(F)(F)F)cc1OC(=O)c1ccccc1Cl | -0.32
CC(C)=NOC(=O)c1ccc(CSc2ccc(C(F)(F)F)cn2)o1 | -1.5
CCOC(=O)c1ccc2c(c1)[C@@H]1C=CC[C@@H]1[C@H](c1cccc(OC)c1OC)N2 | 0.9
CCOc1ccc(S(=O)(=O)N(CC)CC)cc1-c1nc2c(C(C)(C)C)nn(C)c2c(=O)[nH]1 | 1.5
Oc1ccc2ccccc2c1N=Nc1cccc(Cl)c1 | 3.7
CCCOc1ccc(C2c3c(oc4ccccc4c3=O)C(=O)N2c2nnc(C)s2)cc1OCC (stereo not drawn) | -0.5
Cc1onc(-c2ccccc2)c1C(=O)Nc1ccc(OC(=O)c2c(-c3ccccc3)noc2C)cc1 | -1.5
S=c1[nH]nc(-c2ccncc2)n1Cc1ccccc1 | 1.2
COc1cc(/C=C2/N=C(c3ccccc3)NC2=O)cc(OC)c1OC | -0.05
SMILES | Dicer processing
COc1cc(CNCCSc2nnnn2C)ccc1OCc1ccccc1F | 0.62
O=C(CC1(O)C(=O)Nc2ccc(Cl)cc21)c1cccc2ccccc12 (stereo not drawn) | 0.59
COc1ccc(CNCc2ccc(Br)cc2)c(OC)c1 | 0.88
Cc1cc(=O)oc2cc(NS(=O)(=O)c3ccc(F)cc3)ccc12 | 0.84
O=C(C1CCCCC1)n1c2ccc(F)cc2c2nc3ccccc3nc21 | 0
Oc1ccc(Cl)cc1-c1csnn1 | 0.76
Cc1cc2n(n1)C(c1cccc(O)c1)Nc1c(C)cccc1-2 (stereo not drawn) | 4.3*
CCOC(=O)N1c2ccccc2Sc2ccccc21 | 0.27
CC(C)c1ccc(C2/C(=C(\O)c3ccccc3)C(=O)C(=O)N2CCCN(C)C)cc1 (stereo not drawn) | 0.49
Cc1c(C(=O)CN2CCN(c3ccc(C(F)(F)F)cn3)CC2)sc2ccc(Cl)cc12 | 1
Cc1ccc(C)n1-c1ccc(Br)cc1C(=O)O | 8.8
Cc1ccc(NNC(=O)CCc2ccccc2)cc1C | 3.5*
Cc1cc(C)c(C(=O)CC2(O)C(=O)N(C)c3ccccc32)c(C)c1 (stereo not drawn) | -0.57
Cn1c(=O)c2c(nc(NC3CCCCC3)n2CC(O)COc2ccccc2)n(C)c1=O (stereo not drawn) | -2.4
CCNc1nc(-c2ccccc2)cs1 | 3.3*
O=C(Oc1cc(Cl)cc(Cl)c1)c1cccc(C(F)(F)F)n1 | 0.17
CC(Oc1ccc2ccccc2c1I)C(=O)O (stereo not drawn) | 1.1
CC(C)S(=O)(=O)c1csc(NC(=O)Nc2cc(Cl)ccc2Cl)c1Cl | 5.3*
Cc1ccc(C)c(N2CCN(c3ncnc4nc[nH]c34)CC2)c1 | -2.2
CCOC(=O)c1c(COc2ccccc2)oc2ccc(O)cc12 | 1.5
Cc1ccc(N2C(=O)c3oc4ccccc4c(=O)c3C2c2ccc(Cl)cc2)nc1 (stereo not drawn) | 3.8*
CCCCNC(=O)Nc1ccccc1SCC(O)Cn1ccc(C(F)(F)F)n1 (stereo not drawn) | 0.59
CCOC(=O)NNC(=O)NCCCc1ccc2ccc3cccc4ccc1c2c34 | 2.3
Cc1ccc(Sc2ccc(NC(=O)Nc3ccc(SC(F)(F)F)cc3)cn2)cc1 | -0.98
CCC(CO)NC(=O)c1cc2c(n(-c3ccc(Cl)cc3)c1=O)CC(C)(C)CC2=O (stereo not drawn) | 1.1
COc1ccc(C(=O)CSc2nc(N)cc(=O)[nH]2)cc1C | 48
CCCCSc1sc(C(=O)OC)c(-c2ccc(Cl)cc2)c1C#N | -0.82
O=C(COc1ccccc1)NC1CCSC1=O (stereo not drawn) | 3.4*
COc1ccc(OCCCC(=O)Nc2nc3ccc(S(C)(=O)=O)cc3s2)cc1 | -2.4
